Whole data set: some 59,000 sequences, median the read-out near -0.00055, cut for the lowest 2% near -2. Many of the other results were omitted from the sample, so the lowest values are more common in it than they were.
Assay: Identification of proteins required for the processing of the EWS-FLI1 nascent transcript;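 also: robust z of luciferase light less the median z of siRNAs with the same seed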
Conditions: TC32 Ewing sarcoma NR0B1-luc vs CMV-luc (EWS-FLI1 target promoter against control promoter), 48 h; screened at 20 nM (by protocol)
Protocol: Ewing sarcoma (ES) cells depend on the EWS-FLI1 fusion transcription factor for cell survival. Using an assay of EWS-FLI1 activity and genome-wide siRNA screening we have identified proteins required for the processing of the EWS-FLI1 nascent transcript. Parallel genome-wide siRNA-mediated RNAi screens were conducted in Ewing sarcoma TC32 cell lines expressing a luciferase (luc) reporter protein driven by either the promoter of the EWS-FLI1 target gene NR0B1 (TC32-NR0B1-luc) or the CMV promoter (TC32-CMV-luc). Luciferase activity was assessed 48 hours post siRNA-transfection.
Twenty microl of serum-free media containing Lipofectamine RNAiMax (0.05 microl) was added to wells containing siRNA (0.8 pmol). Lipid and siRNA were allowed to complex for 45 min at ambient temperature before addition of 600 cells in RPMI-1640, 20% FBS to yield final transfection mixtures containing 20 nM siRNA in RPMI-1640, 10% FBS. Luciferase expression was measured using OneGlo (Promega, Madison, WI). The genome-wide screening campaign was conducted using Ambion's human genome library version 4.1 (Ambion, Austin TX). This library targets approximately 21000 human genes, three siRNAs per gene. Each siRNA is arrayed in an individual well of a 384-well plate. Parallel transfections were conducted in TC32-NR0B1-luc and TC32-CMV-luc cell lines and luciferase expression (OneGlo, Promega) was assayed 48 h later on a PerkinElmer Envision 2104 Multilabel plate reader (PerkinElmer, Waltham, MA). Qiagen's AllStars Negative control was incorporated on all screening plates for normalization (16 wells per plate). Qiagen, Germantown, MDsiGL4 was incorporated as a positive transfection control (16 wells per plate) on all plates. […] The raw luciferase data for the NR0B1- and CMV-luc screens were normalized and z-score-MAD transformed using standard methods (Chung et al., 2008). The miRNA-like seed sequence of every siRNA was determined and the median z-score for all siRNA sequences with the same seed sequence was calculated. This z-score was subtracted from the z-score associated with each siRNA with that seed sequence to generate a seed-adjusted z-score value (Z) that was used when the results for the three siRNAs corresponding to each gene were compared (Marine et al., 2012)

Row | Sequence | seed-corrected z-score
1 | AGAAGCAUCAUGGAGGUAG against COX14 | -1.26
2 | AAUUCCAGAAUUACAGGCU against PRAC1 | -0.113
3 | UAUCUUGACCAAAUAAACC against MPC2 | 0.235
4 | UUUUCAUCUGGUAAAAGGG against FAM13C | -1.06
5 | UUCGAAAUGCCUGAUAGCC against P3H2 | 0.287
6 | ACAUUGGUACCUGUCAUCC against GLYCTK | 0.203
7 | UUUUGUGCAUAGACCAUAG against DHRS12 | -0.542
8 | AAAACGAUCAAAAUCUGUC against RPL14 | -2.5
9 | AUUCUGAUCUAGGCGAUGG against C5orf15 | -2.22
10 | UACUUGGACAAGUCCAAGA against LSM7 | 0.593
11 | UUCGACUUGGUUGCAAUGG against PPBP | 0.68
12 | AAACGAAAAAUGAACACUC against POU3F1 | 0.371
13 | ACAGCUAACAUGGACACUC against SHTN1 | 0.393
14 | UUGUUUGCAGGUUCUACUU against DDX19B | -0.121
15 | AAGGUAAACGAUUAAAUUG against LAMTOR3 | 0.248
16 | UUCCUUACCAUCAGGCAAG against DAP3 | 0.589
17 | UACGAAUCAAACCAAGAUC against RASGRP3 | -0.4
18 | ACCGUGCCCAGCAUACAUC against LOC541473 | -4.77
19 | UCCCGUAAAACAGAGACAC against OR2C3 | -0.66

Row | Sequence | seed-corrected z-score
20 | UCCUUGUCGAAAGAAGUGC against RMND5A | -3.27
21 | UCUGUGGUGAUGAACACUC against OR5J2 | -1.13
22 | UAUCUUUCUCAGGAGUUUG against OR2T10 | -0.23
23 | UUAGAAAUGCAAAUAAACU against TMSB15A | 0.478
24 | UAUUAUCCAGGAUUAAUUC against TMED5 | 0.444
25 | UAGACUACCGGCUUCUUGC against CTRC | -0.112
26 | UCCCGGAAAGCCUUCAUGG against INF2 | -0.589
27 | AUAUUUGCAACCUGCAUUC against SPG7 | -0.324
28 | AGACAUAACACUACGAGAC against GBA2 | 0.274
29 | UUGGUCAUAGAGGUCGUCC against LSR | -1.71
30 | UGAUAAACCACAGCAACUC against TYMS | 1.01
31 | UGAACUAUUGGAAUGUCUC against SEC11C | 0.165
32 | UAAUUGACCUGUACGCUCG against GATM | 0.156
33 | UUCAGAGUAAUGUCGACAU against RPL9 | -0.525
34 | UACUGAGAUAGUCAAAUUC against CYB5D1 | -0.0466
35 | UGACGUGUCAUUCUCAUAC against ZNF69 | -2.01
36 | UUCUCUUCUUUAGUCAGUG against SKA2P1 | -2.33
37 | UUUGUCAGAAAACGCAUCC against GPR149 | -2.76

— PubChem BioAssay AID1159506 (National Center for Advancing Translational Sciences (NCATS), 2015)
